14 compounds from the supplement of paper PMC10646978 can be followed below.

± gives the standard deviation.

Holding throughout (details): modulator concentration 10 µM
For assay [1], the system named is RAW-Dual (murine macrophage reporter line). Put plainly: NF-kB reporter (SEAP) activity fold change vs agonist alone; higher = enhanced NF-kB activity. An outline of the steps:
(§1)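 RAW-Dual murine macrophage reporter cells were plated at 50 000 per well in 384-well plates, pin-transferred compound to 10 μM final, and pre-incubated for 1 hour at 37 °C before a PRR agonist was added and the cells incubated overnight. NF-κB activity was read from supernatant SEAP with QUANTI-Blue at 620 nm absorbance, and IRF activity from Lucia luciferase with QUANTI-Luc by luminescence. Each signal was expressed as fold change by dividing by the mean agonist-only control on the same plate. Two replicate plates were averaged, with errors obtained by propagation.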

Assay [2] shares this test system. Put plainly: IRF reporter (Lucia luciferase) activity fold change vs agonist alone; higher = enhanced IRF activity. The method, boiled down:
as §1

Assay [3] shares this test system. Put plainly: viability score (confluency relative to resting cells, overnight) (fraction); higher = more viable, active = viable (0.7 or more). The method, boiled down: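 RAW-Dual macrophages in 384-well plates were exposed overnight to compound at 10 μM final. Confluency was imaged with IncuCyte, and two confluency masks were generated with IncuCyte software over all imaged wells. The viability score is confluency expressed relative to resting cells. Compounds were called viable if both masks exceeded 70% of resting cells.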

The mark [4] stands for this setting: agonist: CpG ODN 1826 0.5 ug/mL.

With `Cc1ccc(-c2cc(-c3ccccc3)nc(NN=Cc3ccc(O)cc3)n2)cc1`, the NF-kB reporter in assay [1] (setting [4]) was 0.952 ± 0.12; in assay [1] (agonist: LPS 0.1 ug/mL), 1.3 ± 0.14; in assay [1] (agonist: MPLA […]), 1.7 ± 0.17. For the same compound, the IRF reporter in assay [2] (agonist: 3'3'-cGAMP 10 ug/mL) amounted to 0.228 ± 0.026; in assay [2] (agonist: LPS 0.1 ug/mL), 0.942 ± 0.12; in assay [2] (agonist: MPLA […]), 0.949 ± 0.12. Besides, in assay [3], the viability score was 0.923 (active).
Turning to `O=C(CCCCC(=O)NN=Cc1cccc(O)c1)NN=Cc1cccc(O)c1`, the NF-kB reporter is 1.05 ± 0.093 in assay [1] (setting [4]), 1.08 ± 0.081 in assay [1] (agonist: LPS 0.1 ug/mL) and 0.935 ± 0.12 in assay [1] (agonist: MPLA […]). Besides, the IRF reporter in assay [2] (agonist: 3'3'-cGAMP 10 ug/mL) came out at 0.955 ± 0.032; in assay [2] (agonist: LPS 0.1 ug/mL) it was 1.41 ± 0.15; in assay [2] (agonist: MPLA […]) it was 1.16 ± 0.17. Also, the viability score in assay [3] is 1 (active).
With `C[C@H]1O[C@H]1P(=O)(O)O.NC(CO)(CO)CO`, the NF-kB reporter is 0.922 ± 0.053 in assay [1] (setting [4]), 1.05 ± 0.064 in assay [1] (agonist: LPS 0.1 ug/mL) and 0.977 ± 0.079 in assay [1] (agonist: MPLA […]). Moreover, the IRF reporter in assay [2] (agonist: 3'3'-cGAMP 10 ug/mL) was 0.937 ± 0.036; in assay [2] (agonist: LPS 0.1 ug/mL), 1.06 ± 0.15; in assay [2] (agonist: MPLA […]) it was 0.989 ± 0.2. In addition, the viability score in assay [3] was 0.994 (active).
On to `O=C(NCC(O)Cc1ccccc1)Nc1ccc(F)cc1` (stereo not drawn), for which the NF-kB reporter came to 0.893 ± 0.096 in assay [1] (setting [4]), 0.969 ± 0.077 in assay [1] (agonist: LPS 0.1 ug/mL) and 1.08 ± 0.064 in assay [1] (agonist: MPLA […]). For the same compound, the IRF reporter in assay [2] (agonist: 3'3'-cGAMP 10 ug/mL) was 1.04 ± 0.048; in assay [2] (agonist: LPS 0.1 ug/mL) it was 1.28 ± 0.3; in assay [2] (agonist: MPLA […]), 1.36 ± 0.37. Besides, the viability score in assay [3] was 0.971 (active).
On to `N[C@H]1CONC1=O`, for which the NF-kB reporter amounted to 1.08 ± 0.13 in assay [1] (setting [4]), 1.06 ± 0.057 in assay [1] (agonist: LPS 0.1 ug/mL) and 1.03 ± 0.074 in assay [1] (agonist: MPLA […]). Besides, the results for the IRF reporter in assay [2] (agonist: 3'3'-cGAMP 10 ug/mL), in assay [2] (agonist: LPS 0.1 ug/mL) and in assay [2] (agonist: MPLA […]) were 1.02 ± 0.1, 0.957 ± 0.039 and 0.949 ± 0.1, respectively. Also, the viability score in assay [3] was 1.01 (active).
Consider `CC1CCN(c2ccc(-c3ccc(NC(=O)c4ccc5ncsc5c4)cc3)nn2)CC1`, for which the NF-kB reporter in assay [1] (setting [4]) was 0.914 ± 0.039; in assay [1] (agonist: LPS 0.1 ug/mL) it was 0.98 ± 0.078; in assay [1] (agonist: MPLA […]), 1.02 ± 0.057. For the same compound, the IRF reporter in assay [2] (agonist: 3'3'-cGAMP 10 ug/mL) is 0.967 ± 0.045; in assay [2] (agonist: LPS 0.1 ug/mL), 1.09 ± 0.12; in assay [2] (agonist: MPLA […]), 1.17 ± 0.23. Also, the viability score in assay [3] was 0.986 (active).
Regarding `CCOc1ccc(-c2nc3c(c(C)nn3-c3ccccc3)c3cc(OC)c(OC)cc23)cc1`, the NF-kB reporter in assay [1] (setting [4]) is 0.812 ± 0.063; in assay [1] (agonist: LPS 0.1 ug/mL), 0.934 ± 0.089; in assay [1] (agonist: MPLA […]), 1.05 ± 0.095. The IRF reporter stood at 0.948 ± 0.043 in assay [2] (agonist: 3'3'-cGAMP 10 ug/mL), 1.29 ± 0.075 in assay [2] (agonist: LPS 0.1 ug/mL) and 1.48 ± 0.14 in assay [2] (agonist: MPLA […]). The viability score in assay [3] was 1 (active).
Regarding `COc1cc2c(cc1Cc1cccc(Cl)c1F)c(=O)c(C(=O)O)cn2[C@H](CO)C(C)C`, the NF-kB reporter is 0.941 ± 0.14 in assay [1] (setting [4]), 1.04 ± 0.27 in assay [1] (agonist: LPS 0.1 ug/mL) and 1.25 ± 0.085 in assay [1] (agonist: MPLA […]). The IRF reporter in assay [2] (agonist: 3'3'-cGAMP 10 ug/mL) was determined as 0.822 ± 0.026; in assay [2] (agonist: LPS 0.1 ug/mL) it was 1.13 ± 0.12; in assay [2] (agonist: MPLA […]), 0.848 ± 0.079. Also, the viability score in assay [3] was 0.936 (active).
As for `Cn1nccc1-c1ccc(CNC(=O)c2cc(Br)cs2)cn1`, the figures for the NF-kB reporter in assay [1] (setting [4]), in assay [1] (agonist: LPS 0.1 ug/mL) and in assay [1] (agonist: MPLA […]) were 1.02 ± 0.082, 0.974 ± 0.078 and 1.16 ± 0.12, respectively. Moreover, the values for the IRF reporter in assay [2] (agonist: 3'3'-cGAMP 10 ug/mL), in assay [2] (agonist: LPS 0.1 ug/mL) and in assay [2] (agonist: MPLA […]) were 1.03 ± 0.032, 1.35 ± 0.17 and 1.53 ± 0.23, respectively. The viability score in assay [3] was 1 (active).
With `N#CC(=Cc1c(F)cccc1Cl)C(=O)Nc1ccc(Cl)cc1`, the NF-kB reporter in assay [1] (setting [4]) worked out at 1.08 ± 0.22; in assay [1] (agonist: LPS 0.1 ug/mL), 0.977 ± 0.077; in assay [1] (agonist: MPLA […]) it was 0.952 ± 0.079. Further, the figures for the IRF reporter in assay [2] (agonist: 3'3'-cGAMP 10 ug/mL), in assay [2] (agonist: LPS 0.1 ug/mL) and in assay [2] (agonist: MPLA […]) were 0.746 ± 0.17, 1.3 ± 0.22 and 1.25 ± 0.13, respectively. The viability score in assay [3] was 1.01 (active).
For the compound `CCCOc1ccc(CCC(=O)O)cc1`, the NF-kB reporter in assay [1] (setting [4]) is 1.38 ± 0.33; in assay [1] (agonist: LPS 0.1 ug/mL), 1.08 ± 0.075; in assay [1] (agonist: MPLA […]), 0.985 ± 0.035. Besides, the IRF reporter was 1.07 ± 0.23 in assay [2] (agonist: 3'3'-cGAMP 10 ug/mL), 1.11 ± 0.05 in assay [2] (agonist: LPS 0.1 ug/mL) and 1.05 ± 0.1 in assay [2] (agonist: MPLA […]). Moreover, in assay [3], the viability score was 1 (active).
For `O=C(NCC1(O)Cc2ccccc2C1)c1cccc(Br)c1`, the NF-kB reporter came to 1.09 ± 0.055 in assay [1] (setting [4]), 1.02 ± 0.093 in assay [1] (agonist: LPS 0.1 ug/mL) and 1.03 ± 0.15 in assay [1] (agonist: MPLA […]). In addition, the IRF reporter stood at 1.05 ± 0.069 in assay [2] (agonist: 3'3'-cGAMP 10 ug/mL), 1.2 ± 0.11 in assay [2] (agonist: LPS 0.1 ug/mL) and 1.32 ± 0.1 in assay [2] (agonist: MPLA […]). Moreover, in assay [3], the viability score is 0.677 (inactive).
For `CN1CC(=O)N2[C@H](c3ccc4c(c3)OCO4)c3[nH]c4ccccc4c3C[C@@H]2C1=O`, the NF-kB reporter in assay [1] (setting [4]) amounted to 0.821 ± 0.2; in assay [1] (agonist: LPS 0.1 ug/mL) it was 1.05 ± 0.23; in assay [1] (agonist: MPLA […]) it was 0.976 ± 0.056. Also, the IRF reporter came out at 0.869 ± 0.026 in assay [2] (agonist: 3'3'-cGAMP 10 ug/mL), 1.01 ± 0.24 in assay [2] (agonist: LPS 0.1 ug/mL) and 0.922 ± 0.08 in assay [2] (agonist: MPLA […]). For the same compound, the viability score in assay [3] was 0.981 (active).
For `Cc1ccc(S(=O)(=O)Nc2cc(-c3c(O)ccc4ccccc34)c(O)c3ccccc23)cc1`, the figures for the NF-kB reporter in assay [1] (setting [4]), in assay [1] (agonist: LPS 0.1 ug/mL) and in assay [1] (agonist: MPLA […]) were 0.941 ± 0.073, 0.994 ± 0.076 and 1.16 ± 0.11, respectively. Besides, the IRF reporter was determined as 0.337 ± 0.015 in assay [2] (agonist: 3'3'-cGAMP 10 ug/mL), 0.808 ± 0.047 in assay [2] (agonist: LPS 0.1 ug/mL) and 0.611 ± 0.075 in assay [2] (agonist: MPLA […]). Further, the viability score in assay [3] is 0.956 (active).
